Several values for one entry are separate records, joined by “and”; a condition that tells them apart may be missing. Equal values may be shown once. Inconclusive results are not listed. A call without a number means that no potency is given here. Some structures have more than one record in an assay (separate samples or runs), and their calls can disagree. Activity calls are given as the source filed them. Unless noted, the call rests on the fitted dose curve; in most records, active means well fitted curve in the direction sought with a large enough effect in the repeat runs; inconclusive means weak or mixed curves; inactive means no such curve, though single readings can be large; an effect the other way counts as inactive or inconclusive.
Key:
[1] = qHTS assay to identify small molecule agonists of the peroxisome proliferator-activated receptor delta (PPARd) signaling pathway - cell viability counter screen (AID 743211); further: nearly all actives have a fitted effect of over 55% in size
Procedure, shortened: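 Multiplexed format: after the 2 h room-temperature LiveBLAzer B/G FRET step, CellTiter-Glo was added to the same wells. Luminescence after 30 min gave cell viability; compound exposure was 17 h at 37C.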

[2] = qHTS assay to identify small molecule antagonists of the peroxisome proliferator-activated receptor delta (PPARd) signaling pathway - cell viability counter screen (AID 743213); further: nearly all actives have a fitted effect of over 50% in size
Procedure, shortened: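 Viability counter-screen, qHTS format: PPARd-bla HEK293H, L165041 300 nM final, 17 h compound exposure at 37 C, CellTiter-Glo luminescence after 30 min RT.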

[3] = qHTS assay to identify small molecule antagonists of the farnesoid-X-receptor (FXR) signaling pathway - cell viability counter screen (AID 743221; active means well fitted cell-killing curve with a large enough effect in the repeat runs, not every such curve was filed as active; further: nearly all actives have a fitted effect of over 50% in size)
Procedure, shortened: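 CellTiter-Glo, 30 min RT, luminescence; same wells as the LiveBLAzer FRET read. Cells: FXR-UAS-bla HEK 293T. Treatment: compound with chenodeoxycholic acid 50 uM final, 16 h at 37 C.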

[4] = qHTS assay to identify small molecule antagonists of the vitamin D receptor (VDR) signaling pathway - cell viability counter screen (AID 743225); further: nearly all actives have a fitted effect of over 50% in size
Procedure, shortened: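 Cytotoxicity toward the VDR-bla HEK 293T line was scored by ATP-based CellTiter-Glo luminescence, read in the wells already used for the beta-lactamase readout after 16 h compound treatment under 3 nM 1-alpha,25-dihydroxyvitamin D3 stimulation.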

[5] = qHTS assay to identify small molecule agonists of the NFkB signaling pathway (AID 1159509; active means well fitted curve in the direction sought with a large enough effect in the signal ratio in the repeat runs, not every such curve was filed as active; the % refers to the signal ratio; further: series mostly up to about 61 µM)
Procedure, shortened: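 NFkB-bla ME-180 cells carry a beta-lactamase reporter under an NF-kB response element. They were plated overnight, then exposed to compounds for 5 h at 37 C. Read-out is LiveBLAzer FRET after 1.5 hr at room temperature (405 nm excitation; 460/530 nm emission).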

[6] = qHTS assay to identify small molecule agonists of the NFkB signaling pathway - cell viability counter screen (AID 1159515; calls by dose curve; further: series mostly up to about 61 µM; nearly all actives have a fitted effect of over 55% in size)
Procedure, shortened: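 Using the same wells as the NFkB reporter read, ME-180 NFkB-bla cells given compounds for 5 hr were assessed for viability via CellTiter-Glo, with luminescence taken after a 30 min room-temperature incubation.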

[7] = qHTS assay to identify small molecule agonists of the endoplasmic reticulum stress response signaling pathway (AID 1159516; active means well fitted activation curve with a large enough effect in the signal ratio in the repeat runs, not every such curve was filed as active; the % refers to the signal ratio)
Procedure, shortened: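 An ESRE-bla HeLa cell assay: compounds were pin-transferred from DMSO onto overnight-plated cells and left 5 hr at 37 C. Substrate was then loaded for 2 hr at room temperature before reading fluorescence at 460 nm and 530 nm.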

[8] = qHTS assay to identify small molecule agonists of the endoplasmic reticulum stress response signaling pathway - cell viability counter screen (AID 1159517; calls by dose curve;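 further: HeLa cells carrying an ER stress response element beta-lactamase reporter; series mostly up to about 61 µM; nearly all actives have a fitted effect of over 50% in size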)
Procedure, shortened: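 CellTiter-Glo was added to wells already read for beta-lactamase FRET, and luminescence was recorded 30 min later. Cells: ESRE-bla HeLa, 1,500 per well, compound exposure 5 hr at 37 C.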

[9] = qHTS assay to identify small molecule antagonists of the retinoid-related orphan receptor gamma (ROR-gamma) signaling pathway - cell viability counter screen (AID 1159520); further: nearly all actives have a fitted effect of over 50% in size
Procedure, shortened: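 Tet-on ROR gamma CHO cells (1,000/well) were plated 4 hr, given compounds in DMSO for 2 hr at 37 C, then induced with 1 uM final doxycycline for 16 hr. Viability was read as ATP by CellTiter-Glo luminescence after 30 min.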

[10] = molecular target: Nuclear receptor ROR-gamma (Homo sapiens) (UniProt P51449); assay: qHTS assay to identify small molecule antagonists of the retinoid-related orphan receptor gamma (ROR-gamma) signaling pathway (AID 1159521; further: nearly all actives have a fitted effect of over 50% in size; further: potency means the concentration at half of the fitted maximal effect)
Procedure, shortened: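 Readout: ONE-Glo luciferase luminescence, 30 min at room temperature. System: Tet-on RORγ CHO, RORE-LUC. Sequence: compound 2 h, doxycycline 1 uM final, 16 h at 37 C.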

[11] = qHTS assay to identify small molecule agonists of the AP-1 signaling pathway - cell viability counter screen (AID 1159525; calls by dose curve; further: nearly all actives have a fitted effect of over 55% in size)
Procedure, shortened: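 ME-180 AP-1-bla, 2500 cells/well, Opti-MEM + 0.5% dialyzed FBS; overnight 37 °C; cpd 15-pt titration, 5 h 37 °C; CellTiter-Glo 30 min RT; luminescence read; normalised to TOAB and DMSO controls.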

[12] = molecular target: Peroxisome proliferator-activated receptor delta (Homo sapiens) (UniProt Q03181); assay: qHTS assay to identify small molecule agonists of the peroxisome proliferator-activated receptor delta (PPARd) signaling pathway (AID 743212; calls by dose curve)
Peroxisome proliferator-activated receptor delta (Homo sapiens), sequence (Q03181 whole entry, looked up): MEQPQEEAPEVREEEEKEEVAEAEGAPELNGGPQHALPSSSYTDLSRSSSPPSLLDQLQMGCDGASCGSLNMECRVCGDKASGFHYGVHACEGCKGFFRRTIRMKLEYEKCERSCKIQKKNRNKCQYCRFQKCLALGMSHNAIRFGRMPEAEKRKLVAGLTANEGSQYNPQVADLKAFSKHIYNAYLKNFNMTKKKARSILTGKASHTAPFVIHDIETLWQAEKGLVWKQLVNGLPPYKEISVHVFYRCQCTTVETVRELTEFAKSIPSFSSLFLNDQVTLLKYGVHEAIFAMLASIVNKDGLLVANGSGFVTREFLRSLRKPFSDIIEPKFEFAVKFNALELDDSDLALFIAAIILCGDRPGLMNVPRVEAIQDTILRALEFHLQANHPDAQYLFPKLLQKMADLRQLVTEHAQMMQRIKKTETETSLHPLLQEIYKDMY
Procedure, shortened: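 A PPARd-bla HEK293H line with beta-lactamase under an Upstream Activator Sequence is treated with compounds at 37 C. Substrate loading for 2 h at room temperature precedes the fluorescence measurement.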

[13] = molecular target: Peroxisome proliferator-activated receptor delta (Homo sapiens) (UniProt Q03181); assay: qHTS assay to identify small molecule antagonists of the peroxisome proliferator-activated receptor delta (PPARd) signaling pathway (AID 743215; active means well fitted inhibition curve with a large enough effect in the signal ratio in the repeat runs, not every such curve was filed as active; the % refers to the signal ratio;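 further: cells stimulated with agonist L165041 at 300 nM final during compound exposure; series mostly up to about 62 µM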)
Procedure, shortened: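 HEK293H UAS-bla, PPARd; agonist L165041 300 nM final with cpd in DMSO; 37 C 17 h; FRET substrate, RT 2 h; fluorescence intensity.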

[14] = molecular target: Bile acid receptor (Homo sapiens) (UniProt Q96RI1); assay: qHTS assay to identify small molecule antagonists of the farnesoid-X-receptor (FXR) signaling pathway (AID 743217; active means well fitted inhibition curve with a large enough effect in the signal ratio in the repeat runs, not every such curve was filed as active; the % refers to the signal ratio)
Bile acid receptor (Homo sapiens), sequence (Q96RI1 whole entry, looked up): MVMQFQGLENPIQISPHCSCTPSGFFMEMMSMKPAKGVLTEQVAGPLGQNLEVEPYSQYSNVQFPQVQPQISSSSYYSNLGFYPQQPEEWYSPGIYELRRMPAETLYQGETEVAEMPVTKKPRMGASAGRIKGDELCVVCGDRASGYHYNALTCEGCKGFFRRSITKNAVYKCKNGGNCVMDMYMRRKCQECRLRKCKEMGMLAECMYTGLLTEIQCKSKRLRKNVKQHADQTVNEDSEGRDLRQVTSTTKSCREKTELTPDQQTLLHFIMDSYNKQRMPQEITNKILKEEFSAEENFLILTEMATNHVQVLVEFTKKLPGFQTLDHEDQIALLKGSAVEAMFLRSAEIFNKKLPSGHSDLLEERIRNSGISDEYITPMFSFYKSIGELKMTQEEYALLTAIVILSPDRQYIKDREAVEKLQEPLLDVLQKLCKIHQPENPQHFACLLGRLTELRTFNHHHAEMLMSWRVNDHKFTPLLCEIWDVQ
Procedure, shortened: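 GeneBLAzer FXR-UAS-bla HEK 293T, CDCA-stimulated (50 uM final). Compound treatment 16 h, 37 °C. Detection: beta-lactamase cleavage of B/G FRET substrate, fluorescence.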

[15] = molecular target: Bile acid receptor (Homo sapiens) (UniProt Q96RI1); assay: qHTS assay to identify small molecule agonists of the farnesoid-X-receptor (FXR) signaling pathway (AID 743220; active means well fitted activation curve with a large enough effect in the signal ratio in the repeat runs, not every such curve was filed as active; the % refers to the signal ratio)
Procedure, shortened: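 Beta-lactamase reporter under UAS control in GeneBLAzer FXR HEK 293T cells (5000/well) measured with LiveBLAzer FRET substrate after 2 h at room temperature. Compound exposure lasted 16 h at 37C.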

[16] = qHTS assay to identify small molecule agonists of the vitamin D receptor (VDR) signaling pathway - cell viability counter screen (AID 743224)
Procedure, shortened: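 Plated VDR-bla cells (4 h, 37C) received compound, incubated 16 h, then LiveBLAzer substrate 2 h RT; CellTiter-Glo added afterwards, luminescence read at 30 min.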

[17] = qHTS assay to identify small molecule agonists of the AP-1 signaling pathway (AID 1159526; calls by dose curve)
[18] = molecular target: Vitamin D3 receptor (Homo sapiens) (UniProt P11473); assay: qHTS assay to identify small molecule agonists of the vitamin D receptor (VDR) signaling pathway (AID 743222; calls by dose curve)
Vitamin D3 receptor (Homo sapiens), sequence (P11473 whole entry, looked up): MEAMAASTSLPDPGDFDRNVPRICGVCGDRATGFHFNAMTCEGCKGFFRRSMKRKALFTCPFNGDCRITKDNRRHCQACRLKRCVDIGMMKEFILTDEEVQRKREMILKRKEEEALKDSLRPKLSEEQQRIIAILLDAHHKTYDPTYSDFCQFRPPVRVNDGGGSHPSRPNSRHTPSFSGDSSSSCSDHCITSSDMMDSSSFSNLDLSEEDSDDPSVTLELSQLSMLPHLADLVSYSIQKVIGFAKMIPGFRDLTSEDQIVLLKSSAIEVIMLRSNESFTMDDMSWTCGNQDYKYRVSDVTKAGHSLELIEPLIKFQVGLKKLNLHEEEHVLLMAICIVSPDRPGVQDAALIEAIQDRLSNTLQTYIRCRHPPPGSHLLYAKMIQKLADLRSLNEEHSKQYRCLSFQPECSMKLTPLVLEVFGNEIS
Procedure, shortened: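 In VDR-bla cells, compound-induced beta-lactamase expression is quantified by FRET substrate fluorescence. Treatment lasts 16 h at 37C; substrate develops 2 h at room temperature.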

[19] = molecular target: Vitamin D3 receptor (Homo sapiens) (UniProt P11473); assay: qHTS assay to identify small molecule antagonists of the vitamin D receptor (VDR) signaling pathway (AID 743223; active means well fitted inhibition curve with a large enough effect in the signal ratio in the repeat runs, not every such curve was filed as active; the % refers to the signal ratio)
Procedure, shortened: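 After VDR-bla cells are plated and left 4 h at 37C, DMSO-dissolved compounds and 3 nM (final) calcitriol agonist are added. Incubation continues 16 h at 37C; FRET beta-lactamase substrate then develops 2 h at room temperature.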

[20] = qHTS assay to identify small molecule agonists of the farnesoid-X-receptor (FXR) signaling pathway - cell viability counter screen (AID 743218); further: nearly all actives have a fitted effect of over 45% in size
Procedure, shortened: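 Parallel cytotoxicity test: compound-treated (16 h, 37 C) HEK 293T FXR-bla reporter cells were lysed with CellTiter-Glo and luminescence recorded.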

| SMILES | Potency [1] | Potency [2] | Potency [3] | Potency [4] | outcome [5] | Potency [6] | Potency [7] | Potency [8] | Potency [9] | Potency [10] | Potency [11] | outcome [12] | Potency [13] | Potency [14] | outcome [15] | Potency [16] | outcome [17] | outcome [18] | outcome [19] | Potency [20] |
| --- | --- | --- | --- | --- | --- | --- | --- | --- | --- | --- | --- | --- | --- | --- | --- | --- | --- | --- | --- | --- |
| Nc1ccc(Nc2ccccc2)cc1 | inactive | inactive | inactive | inactive | inactive | inactive | inactive | inactive | inactive | inactive and 27.3 µM (active) | inactive |  |  |  |  |  |  |  |  |  |
| O=C(c1ccccc1)c1ccc(O)cc1O | inactive | inactive | inactive | inactive | inactive | inactive | inactive | inactive | inactive | 55.5 µM (active) and inactive | inactive | inactive | inactive | inactive | inactive | inactive | inactive |  |  |  |
| CC(C)(C)NC(=O)[C@H]1CC[C@H]2[C@@H]3CC[C@H]4NC(=O)C=C[C@]4(C)[C@H]3CC[C@]12C | inactive | inactive | inactive | inactive | inactive | inactive | inactive | inactive | inactive | inactive | inactive | inactive | inactive |  | inactive | inactive | inactive | inactive |  |  |
| O=C(c1ccccc1)c1ccccc1O | inactive | inactive | inactive | inactive | inactive | inactive | inactive | inactive | inactive | inactive | inactive |  |  |  |  | inactive | inactive | inactive | inactive |  |
| O=C(COc1ccc(Cl)cc1)N1CCN(Cc2ccc3c(c2)OCO3)CC1 | inactive | inactive | inactive | inactive | inactive | inactive | inactive | inactive | inactive | inactive |  | inactive | inactive |  |  | inactive | inactive | inactive | inactive |  |
| COC(=O)c1ccccc1 | inactive | inactive | inactive | inactive | inactive | inactive | inactive | inactive | inactive | inactive |  | inactive | inactive |  |  | inactive | inactive | inactive |  | inactive |
| Cn1cnc([N+](=O)[O-])c1Sc1ncnc2nc[nH]c12 | inactive | inactive | inactive | inactive | inactive | inactive | inactive | inactive | inactive | 30.5 µM (active) and inactive |  | inactive | inactive |  |  |  | inactive |  |  |  |
| COc1c(Cl)c(Cl)c(Cl)c(Cl)c1Cl | inactive | inactive | inactive | inactive | inactive | inactive | inactive | inactive | inactive | inactive | inactive |  |  | inactive | inactive | inactive | inactive |  |  | inactive |

Source: PubChem BioAssay (Tox21)
